# Results as given in PubChem BioAssay (NCI).
# The panel holds about 83,000 compounds, 20% with a hit somewhere; the sample as a whole holds those more often.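 Cells were grown in 96-well plates and exposed to the test compound at a single concentration for 48 hours; results are reported as percent growth, with values below 10 considered active.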 A number with no mark means an inactive call. Active and inactive are the calls of the source.
# Columns and labels:
# Test in all cases: NCI-60 one-dose screen, 48 h (100 = growth as untreated, 0 = no growth, -100 = all killed)
# Conditions in all cases: 10 µM unless noted
# NCI-H23 lung = test system: NCI-H23 lung
# NCI-H226 lung = test system: NCI-H226 lung
# NCI-H322M lung = test system: NCI-H322M lung
# HOP-62 NSCLC = test system: HOP-62 NSCLC
# NCI-H460 lung = test system: NCI-H460 lung
# HOP-92 NSCLC = test system: HOP-92 NSCLC
# NCI-H522 lung = test system: NCI-H522 lung
# A549/ATCC NSCLC = test system: A549/ATCC NSCLC
# 786-0 renal = test system: 786-0 renal
# COLO 205 colon = test system: COLO 205 colon
# DU-145 prostate = test system: DU-145 prostate
# K-562 leukemia = test system: K-562 leukemia
# MALME-3M melanoma = test system: MALME-3M melanoma
# MDA-MB-231 breast = test system: MDA-MB-231 breast
# RXF 393 renal = test system: RXF 393 renal
# SF-268 CNS = test system: SF-268 CNS
# SF-295 CNS = test system: SF-295 CNS
# SF-539 CNS = test system: SF-539 CNS
# UACC-257 melanoma = test system: UACC-257 melanoma
# M14 melanoma = test system: M14 melanoma
Compound,growth (NCI-H23 lung),growth (NCI-H226 lung),growth (NCI-H322M lung),growth (HOP-62 NSCLC),growth (NCI-H460 lung),growth (HOP-92 NSCLC),growth (NCI-H522 lung),growth (A549/ATCC NSCLC),growth (786-0 renal),growth (COLO 205 colon),growth (DU-145 prostate),growth (K-562 leukemia),growth (MALME-3M melanoma),growth (MDA-MB-231 breast),growth (RXF 393 renal),growth (SF-268 CNS),growth (SF-295 CNS),growth (SF-539 CNS),growth (UACC-257 melanoma),growth (M14 melanoma)
NS(=O)(=O)c1ccc(N2N=C(c3ccc(NC(=O)Nc4ccccc4)cc3)CC2c2ccc(Br)cc2)cc1 (configuration not stated),-95.2% (active),-84.2% (active),-87.3% (active),-70.3% (active),-83.9% (active),-87% (active),-79.7% (active),-57.7% (active),-85.7% (active),-53.5% (active),-7.86% (active),16.7%,-97.1% (active),-94.8% (active),-96.4% (active),-29.7% (active),-64.9% (active),-99.2% (active),-16.8% (active),-69.2% (active)
O=C(NNC(=O)c1ccc(OCc2nc3ccc(Cl)cc3[nH]2)cc1)Nc1ccc(Cl)c(Cl)c1,47%,93%,47.6%,65.4%,27.5%,62.1%,60.4%,60.2%,80.8%,105%,73%,29.6%,6.73% (active),44.1%,69.4%,85.6%,101%,43.3%,95.6%,56.4%
COc1cc(/C=N/NC(=O)c2ccc(OCc3nc4ccc(C)cc4[nH]3)cc2)cc(OC)c1OC,22.3%,43%,66.2%,62.5%,33.6%,96.5%,28.1%,28.4%,41.2%,8.02% (active),62.2%,17.7%,4.8% (active),87.8%,39.6%,78.7%,40.4%,49.2%,11.3%,33%
COc1ccc2[nH]cc(-c3cc4nc(-c5cn(C)c6ncc(Br)cc56)cc(N)n4n3)c2c1,-76.7% (active),-31.6% (active),-47.5% (active),-50.2% (active),-51.3% (active),-79.2% (active),-64.9% (active),,-95% (active),-75.5% (active),-70.7% (active),-27.4% (active),-87% (active),-83.8% (active),-77.2% (active),-44% (active),-77.4% (active),-95.4% (active),-82.3% (active),-85.2% (active)
Cn1cc(-c2cc3nc(-c4cn(C)c5ncc(Br)cc45)cc(N)n3n2)c2cc(F)ccc21,15.2%,10.9%,35.3%,15%,20.9%,-18.3% (active),2.15% (active),0.571% (active),-5.13% (active),51.6%,0.863% (active),21.9%,8.23% (active),-42.1% (active),-39.8% (active),57.6%,-45.7% (active),-26.5% (active),24.4%,7.16% (active)
CCCCC[C@@H]1C/C=C(\C)[C@@H](O)C(C)(C)C(=O)[C@@H](C)/C=C(\C)[C@@H]2C[C@H](O)C[C@](O)(CC(=O)O1)O2,31%,14%,82%,68.7%,49.6%,60.4%,12.5%,,65.8%,37.6%,41.3%,13.6%,34.9%,83.4%,68%,43.1%,11%,73.8%,1.3% (active),49.6%
O=C1Nc2cc(-c3ccc(NS(=O)(=O)c4ccc([N+](=O)[O-])cc4)cc3)ccc2/C1=C/c1ccc[nH]1,3.29% (active),-12.3% (active),62.2%,0.132% (active),3.96% (active),-29.9% (active),-5.99% (active),,-8.24% (active),-31.8% (active),-44.9% (active),12.6%,-0.842% (active),12.3%,-44.3% (active),46.6%,-32.7% (active),-54.4% (active),4.04% (active),-13.9% (active)
